# Screens from PubChem.
# Compounds with a hit are over-represented: about 2.6% of the library has one in this group of screens.
# Cardio protect – protects H9c2 cardiomyocytes from peroxide injury | H2O2 injury protection, ATPLite, 2 h | protection from H2O2 cell death, % at 20 µM | 0.63% of 360,000 active | AID 588492;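 active = compounds giving at least 50% protection of heart cells from peroxide-induced death in the single-dose screen, raw or plate-pattern-corrected value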;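 also: 0% = DMSO wells with peroxide and 100% = DMSO wells without peroxide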
# Gli-Sufu antag – antagonists of Gli-Sufu signaling; Sufu-KO-LIGHT fibroblasts, Gli luciferase reporter luminescence; inhibition, % at 5 µM; 0.74% of 340,000 active; AID 588413;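 active = inhibition above about 55%, limit read from the data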;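 also: 0% = DMSO-treated cells and 100% = wells with medium but no cells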
# Jurkat NFkB inh – lowers PMA/ionomycin-induced NF-kB signal in Jurkat cells; 0.53% of 330,000 active; inhibition, % at 4 µM; PMA/ionomycin-induced NF-kB luciferase reporter, luminescence; in the data active = inhibition above about 50%
# H9c2 TAG inh – triacylglycerol accumulation inhibition; H9c2 cells, Nile Red lipid (TAG) fluorescence; cells loaded with 200 µM oleic acid; AID 651582; inhibition, % at 12.5 µM; 0.66% of 230,000 active;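 active = pattern-corrected inhibition of lipid staining of at least 50% with the nuclear-stain viability signal not falling by more than 50%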;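 also: 0% = DMSO wells and 100% = triacsin C control wells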
# 697 NFkB inh – lowers PMA/ionomycin-induced NF-kB signal in 697 B cells; 697 B-cell NF-kB luciferase reporter, 16 h; 0.33% of 330,000 active; AID 435022; inhibition, % at 4 µM; in the data active = inhibition above about 35%
# NR2F2 inh – NR2F2 (human) inhibition, primary screen; P24468; HEK293T NGFI-A luciferase reporter, luminescence; inhibition, % at 8.6 µM; 0.7% of 370,000 active; AID 686940;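 active = inhibition above a per-plate cutoff, mean inhibition of test wells between control levels plus 3 SD, cut at about 38% in these data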;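 also: cells cotransfected with COUP-TFII expression vector driving the NGFI-A reporter; 0% = median of COUP-TF2 test wells and 100% = reporter-only cells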
# Target sequence (P24468 whole entry, looked up): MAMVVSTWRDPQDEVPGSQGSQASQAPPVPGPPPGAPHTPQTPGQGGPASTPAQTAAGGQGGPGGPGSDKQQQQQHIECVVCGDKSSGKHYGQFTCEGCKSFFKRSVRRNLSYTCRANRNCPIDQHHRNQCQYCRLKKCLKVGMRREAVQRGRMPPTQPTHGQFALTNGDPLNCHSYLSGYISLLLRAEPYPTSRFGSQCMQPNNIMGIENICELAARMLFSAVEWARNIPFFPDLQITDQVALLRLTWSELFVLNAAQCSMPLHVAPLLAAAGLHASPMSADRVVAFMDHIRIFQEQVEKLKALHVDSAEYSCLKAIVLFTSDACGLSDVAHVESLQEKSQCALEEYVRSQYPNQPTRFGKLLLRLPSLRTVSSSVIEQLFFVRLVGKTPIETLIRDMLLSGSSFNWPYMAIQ
# * hit, by the source's call; x = not tested or not shown.
SMILES,Cardio protect,Gli-Sufu antag,Jurkat NFkB inh,H9c2 TAG inh,697 NFkB inh,NR2F2 inh
O=C(CCc1nc2ccccc2c(=O)[nH]1)NCCN1C(=O)S/C(=C\c2ccc(OC(F)F)cc2)C1=O,69*,13,x,13,x,-26
O=C(C1CCN(S(=O)(=O)c2cnc[nH]2)CC1)N1CCN(c2ccc([N+](=O)[O-])cc2)CC1,0,4,1,x,13,7
O=C(NNC(=O)c1ccccc1OCc1ccccc1Cl)c1csc(N2CCOCC2)n1,52*,4,9,4,23,13
Cc1nnc(SCC(=O)Nc2ccc(OC(F)F)c(Cl)c2)n(N)c1=O,-7,1,5,19,6,9
O=C(CN1CCN(c2ccccn2)CC1)Nc1ccc([N+](=O)[O-])cc1C(=O)Nc1ccccc1F,63*,4,14,7,15,12
Cc1cc(=O)[nH]c(N/N=C/c2ccccc2Cl)n1,0,-2,7,x,8,-4
NC(=O)C1CCN(c2nc(-c3ccc4c(c3)OCCCO4)cs2)CC1,x,x,x,x,x,-59
O=S1(=O)N[C@@H](Cc2ccccc2)COc2cc(NC3CC3)ccc21,x,x,x,x,x,0
O=C(CCc1ccccc1)NCC(=O)N/N=C/c1ccc(O)cc1O,53*,2,9,-2,6,-7
Cc1cccc(CN[C@@H]2CC[C@@]34CCCN3C(=O)CCC[C@H]4C2)c1,x,x,x,x,x,6
Cc1cccc(C(=O)NC(C(=O)Nc2nc(-c3ccccn3)cs2)C(C)C)c1 (stereo not drawn),66*,16,9,-2,-4,-1
COc1cccc(/C=N/Nc2nccnc2Cl)c1O,-10,68*,-34,35,-108,-60
Cc1ccc(S(=O)(=O)N2CCOCC2)cc1C(=O)Nc1nc(-c2ccccn2)cs1,54*,16,24,-12,-18,10
CCC(C)(C)c1ccc(Oc2cccc(C(=O)O)c2)cc1,2,-43,-12,x,-42,-20
CCOc1ccc(-n2c(SCC(=O)Nc3ccc(S(=O)(=O)Nc4cc(C)nc(C)n4)cc3)nnc2-c2ccco2)cc1,x,x,x,x,x,-13
COc1ccc(-c2cc(NC=O)c3ncc(-c4ccc(C(C)=O)cc4)n3c2)cn1,64*,x,x,41,x,-15
COc1cc([N+](=O)[O-])cc(/C=N/NC(=O)c2ccc(C)nc2)c1O,62*,-3,-20,14,-19,3
Cc1ccc(C(NC(=O)C(C)C)c2cc([N+](=O)[O-])c3cccnc3c2O)cc1 (stereo not drawn),51*,-9,-1,x,-19,0
CC[C@H](C)[C@@H](CNC)NC[C@@H](Cc1ccc(O)cc1)NCC(C)(C)C,0,6,1,4,10,-8
COc1ccc(COc2cc(-c3cccc(OC)c3)nc3ccc(NC(=O)c4ccc(Cl)cc4)cc23)cc1,22,3,6,39,6,-8
CC(C)CN1C(=O)[C@@]2(CC(=O)N(C)C2c2ccccc2)c2cc(-n3cc(C(C)(C)O)nn3)ccc21 (stereo partly drawn),x,x,x,x,x,-5
Cc1ccc(S(=O)(=O)Nc2cc(Cl)c(O)c3ncccc23)cc1,27,69*,12,-6,-30,1
O=C(CN1C(=O)C2(OCCCO2)c2ccccc21)NCc1ccc2ccccc2c1,x,x,x,x,x,-10
COc1cc(NC(=O)c2ccccc2)c(C)cc1NC(=O)CSc1nnc(-c2ccccc2F)n1-c1ccc(C)cc1,x,x,x,x,x,-6
CCC(C(=O)NC1CCCCCC1)c1ccccc1 (stereo not drawn),4,3,3,-16,27,18
SMILES,Cardio protect,Gli-Sufu antag,Jurkat NFkB inh,H9c2 TAG inh,697 NFkB inh,NR2F2 inh
S=C(Nc1ccc(Br)cc1)OCCN1CCCC12CCC(c1ccccc1)CC2 (stereo not drawn),x,x,x,x,x,-3
COc1cc(-c2nnc(-c3cc(OC)c(OC)c(OC)c3)o2)cc(OC)c1OC,66*,12,-3,38,17,10
COc1cc(/C=C/C(=O)OCC(=O)N2c3ccccc3NC(=O)C2(C)C)cc(OC)c1OC,76*,-16,2,9,14,-16
Nn1c(SCC(=O)N2CCOCC2)nnc1-c1cc(-c2ccc(Cl)cc2)n[nH]1,x,x,x,x,x,9
CC(OC(=O)c1ccc(S(C)(=O)=O)c([N+](=O)[O-])c1)C(=O)NC1C2CC3CC(C2)CC1C3 (stereo not drawn),-44,x,x,65*,x,-20
COc1ccc(COc2cc(-c3cccc(OC)c3)nc3ccc(NC(=O)c4cccnc4)cc23)cc1,91*,9,17,16,35,5
Cc1ccc(Cn2c(CCNc3nc(-c4ccc(Cl)c([N+](=O)[O-])c4)cs3)nc3cc(C(=O)NCCCO)ccc32)cc1,70*,12,5,0,-2,14
CC(=O)c1c(C)[nH]c(C(=O)COC(=O)CCCOc2ccccc2)c1C,1,31,-1,1,6,3
COc1ccccc1C(=O)n1ccc2ccc(-c3ccc4ccn(Cc5ccccc5)c4c3)cc21,x,x,x,x,x,-3
Cc1ccc(-n2c(Cc3cccs3)nnc2SCc2ccc(C#N)cc2)cc1,x,x,x,x,x,2
CCOC(=O)N1CCN(C(=O)C[C@H]2C[C@@]3(C(=O)OC)C(=C[C@H](C(C)C)O[C@@H]3C3CC3)N(Cc3cccc4ccccc34)C2=O)CC1,x,x,x,x,x,10
COc1ccc(-c2cc(NC(C)=O)c3ncc(-c4cccc(C(C)=O)c4)n3c2)cc1OC,111*,x,x,4,x,0
O=C(NCCC1CCCCN1S(=O)(=O)c1cccs1)C(=O)Nc1ccccc1 (stereo not drawn),-3,-4,-5,12,-6,5
O=C(C(=O)N1CCC(CNC(=O)C2COc3ccccc3O2)CC1)c1cccs1 (stereo not drawn),x,x,x,x,x,13
O=C(CSc1nnc(-c2cccnc2)n1-c1ccc(Cl)cc1)c1ccc2ccccc2c1,x,x,x,x,x,4
C[n+]1ccc(/C=C/c2ccc(Br)cc2)cc1,1,16,-4,-2,14,-12
CC(C)CSc1nnc(-c2ccco2)n1C,x,x,x,x,x,-19
O=C(COC(=O)c1cccc2c1C(=O)c1ccccc1C2=O)NC1CCCCC1,58*,12,-11,12,-3,0
